# aSyn UTR act – Activators working through SNCA 5'UTR binding (MLPCN). 300,000 tested, 7.1% active. AID 1814. alpha-synuclein 5'UTR reporter, activators screen. activity score, % (tested at 7.5 µM), hits read low; in the data active = activity score below about -60%
# * hit, by the source's call. Not all results are given here.
SMILES,aSyn UTR act
CC(=O)c1c(C)[nH]c(C(=O)Nc2ccc(Cl)cc2F)c1C,-186*
CSc1ccccc1NC(=O)c1ccc(Br)o1,-78*
CCOc1ccc2nc(NC(=O)C3=NNC(=O)CC3)sc2c1,-73*
Cn1cc(Br)c(C(=O)Nc2sc3c(c2C(N)=O)CCCC3)n1,-114*
CCC(=O)c1ccc(N2CCC(C)CC2)c(F)c1,-99*
COC(=O)[C@@H](C)NC(=O)c1ccc2oc(CCc3ccccc3)nc2c1,-169*
COc1ccc(-c2noc(C3CCCN(C(=O)Nc4ccccc4F)C3)n2)cc1 (stereo unspecified),-114*
Cc1[nH]c2ccccc2c1C(=O)CSc1nc2ccccc2[nH]1,-100*
COc1ccc(-c2c(C)c3ccc(O)cc3oc2=O)cc1,-97*
CC(C)(C)C(=O)Nc1sc2c(c1C#N)CCCCC2,-78*
CN(C)c1ccc(N=Cc2nc(-c3ccccc3)oc2OC(=O)c2ccccc2)cc1,-115*
Cc1ccc(OCCn2c(=O)sc3ccccc32)cc1,-115*
Cc1cc2c(NCCc3ccccc3)ncnc2s1,-64*
CCc1c(C(=O)Nc2ccccc2C(N)=O)csc1C,-62*
Oc1csc(Cc2nc(-c3ccc(-c4ccccc4)cc3)cs2)n1,-112*
CCOC(=O)c1sc(NC(=O)c2cccs2)cc1C,-88*
NC(=O)C1CC(=O)N(c2ccc(OCc3ccc(Cl)cc3)cc2)C1 (stereo unspecified),-146*
O=C(CSc1nc2ccccc2n1S(=O)(=O)c1ccccc1)N1CCCCC1,-100*
O=C(c1ccccc1)c1ccc2c(c1)OCCCO2,-64*
O=C(NC1=NCCS1)c1sc2cc(F)ccc2c1Cl,-191*
COc1ccc(Oc2nnnn2-c2ccccc2)cc1,-87*
Cc1ccc(C(=O)NNC(=O)CCCN2C(=O)/C(=C/c3ccccc3Cl)SC2=S)cc1,69
CCc1ccc(C(=O)CSc2ncn[nH]2)cc1,-115*
COc1ccccc1C(=O)Nc1ccc2c(c1)OCCO2,-124*
N/C(=N\OC(=O)c1ccc(Cl)cc1)c1ccn[nH]1,-77*
SMILES,aSyn UTR act
CCOC(=O)C(C)Oc1cccc2c(=O)n(CC(=O)NCc3ccccc3)ccc12 (stereo unspecified),73
Cn1nc([N+](=O)[O-])nc1Sc1nnc(-c2ccccc2)o1,92
COc1ccccc1NC1=C(Cl)C(=O)N(c2ccccc2)C1=O,-70*
Cc1ccc(-c2cc(C(=O)N/N=C/c3c(C)nn(-c4ccccc4)c3C)[nH]n2)cc1,66
COCCSc1nnc(NC(=O)C(C)(C)C)s1,-90*
Cc1ccc(NC(=O)c2cccc(S(C)(=O)=O)c2)cc1,-83*
O=C(CN1CCCCC1)Nc1nnc(-c2ccccc2)s1,-77*
C/C(=N\Nc1nc2ccccc2[nH]1)c1ccc2c(c1)OCCO2,-88*
c1ccc(CCNc2nc(-c3ccncc3)cs2)cc1,-114*
Cc1ccc(C(=O)N/N=C/c2cccc(OC(=O)/C=C/c3ccco3)c2)cn1,-100*
O=C(N/N=C/c1c[nH]c2ccccc12)c1cccs1,-127*
Cc1ccc(N2C(=O)c3ccc(N)cc3C2=O)cc1,-182*
CC(=O)c1sc(NC(=O)c2ccc(F)cc2)nc1-c1ccccc1,-95*
C/C(=N/NC(=O)c1cc(C2CC2)[nH]n1)c1cccs1,84
COc1cccc(-c2nnc(SCc3ccc(C#N)cc3)n2Cc2ccco2)c1,43
O=C(COC(=O)CC1CCCC1)Nc1cc2c(cc1Cl)C(=O)c1ccccc1C2=O,-169*
CN(C)CCN(C(=O)c1ccc2c(c1)OCCO2)c1nc2ccc(Cl)cc2s1,-159*
Oc1ccc(NC(=S)N=Nc2c(O)[nH]c3ccccc23)cc1,-131*
CCC(C)C(=O)Nc1nc2ccc(OC)cc2s1 (stereo unspecified),-167*
Cc1ccccc1CSCC(=O)Nc1ccccc1F,-79*
CC(C)c1ccc(/C=N/NC(=O)C2CCCC2)cc1,-171*
CCN1CCN(c2ccc(NC(=O)c3ccc([N+](=O)[O-])o3)cc2Cl)CC1,126
O=Cc1ccc(OCc2ccc3ccccc3c2)cc1,-132*
CCCC(=O)N1CCCC(c2nc(-c3cccc(OC)c3)no2)C1 (stereo unspecified),-84*
O=C(NC1CCCCCC1)C(=O)NC1CCCC1,-67*
SMILES,aSyn UTR act
O=C(Nc1nnc(CCc2ccccc2)s1)c1cccs1,-80*
C/C(=N\Nc1ccc(F)cc1F)c1ccccc1O,-104*
CN(C)C(=O)COc1ccc2cc(-c3ccccc3)c(=O)oc2c1,-91*
CCOc1ccccc1C1CC(=O)Nc2cc3c(cc21)OCCO3 (stereo unspecified),92
COc1ccccc1NC(=O)c1cc2ccccc2o/c1=N\O,-129*
C(=C\c1nc(-c2cccnc2)no1)/c1ccccc1,-153*
COc1cccc(/C=C/C(=O)c2ccc(NC3=NCCCS3)cc2)c1,-101*
COc1ccc(OCc2ccc(C(=O)O)cc2)cc1,-111*
O/N=C/c1ccc(OCc2ccccc2)c(Br)c1,-142*
Brc1ccc(CNc2ccc3ncccc3c2)cc1,-194*
O=C1SC(SC(=Nc2ccccc2)Nc2ccccc2)C(=O)N1c1ccccc1 (stereo unspecified),-132*
O=C(Nc1ccc(N2CCCCC2)c(Cl)c1)c1ccc2c(c1)OCCO2,-132*

# Bioassay records from PubChem.
